# Source: PubChem BioAssay (National Center for Advancing Translational Sciences (NCATS))
# 3T3 cytotox = kills NIH 3T3 cells; NIH 3T3 viability, CellTiter-Glo ATP luminescence, 48-72 h; AID 1345082; 94,000 tested, 4.3% active; Potency, µM (highest dose often 96.7 µM), inactives show at the highest dose activity change, negative = cytotoxicity, usual class: inhibitors; note: % is set by controls: 0 for no effect and ±100 for the full control effect; nearly all actives have a fitted effect of over 55% in size
#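 Mouse fibroblast NIH 3T3 cells, 400 per well, received compound via pintool and were incubated for 48 or 72 hr prior to CellTiter-Glo ATP luminescence measurement.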
# FLuc inh-1 = Photinus pyralis luciferase inhibition | AID 1347043 | Potency, µM (series often up to 115 µM), hits mostly inhibitors | purified P. pyralis luciferase, luminescence, biochemical | 76,000 tested, 2.5% active; note: % is set by controls: 0 for no effect and ±100 for the full control effect; nearly all actives have a fitted effect of over 65% in size
#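 Purified 10nM P. pyralis luciferase with 10uM D-luciferin and 10uM ATP in 50mM Tris acetate pH 7.5, 10mM Mg acetate, 0.01% Tween-20, 0.05% BSA. qHTS titration; luminescence read by CCD imager.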
# GPT2 inhibitor = GPT2 alanine aminotransferase inhibition. 100,000 tested, 0.25% active. Recombinant GPT2, coupled pyruvate oxidase/HRP Amplex Red fluorescence. Q8TD30. Potency, µM (highest dose often 57.7 µM), for the others: at the top dose activity change, negative = inhibition, most hits filed as inhibitors; note: % is set by controls: 0 for no effect and ±100 for the full control effect; nearly all actives have a fitted effect of over 60% in size
# Target sequence (Q8TD30 whole entry, looked up): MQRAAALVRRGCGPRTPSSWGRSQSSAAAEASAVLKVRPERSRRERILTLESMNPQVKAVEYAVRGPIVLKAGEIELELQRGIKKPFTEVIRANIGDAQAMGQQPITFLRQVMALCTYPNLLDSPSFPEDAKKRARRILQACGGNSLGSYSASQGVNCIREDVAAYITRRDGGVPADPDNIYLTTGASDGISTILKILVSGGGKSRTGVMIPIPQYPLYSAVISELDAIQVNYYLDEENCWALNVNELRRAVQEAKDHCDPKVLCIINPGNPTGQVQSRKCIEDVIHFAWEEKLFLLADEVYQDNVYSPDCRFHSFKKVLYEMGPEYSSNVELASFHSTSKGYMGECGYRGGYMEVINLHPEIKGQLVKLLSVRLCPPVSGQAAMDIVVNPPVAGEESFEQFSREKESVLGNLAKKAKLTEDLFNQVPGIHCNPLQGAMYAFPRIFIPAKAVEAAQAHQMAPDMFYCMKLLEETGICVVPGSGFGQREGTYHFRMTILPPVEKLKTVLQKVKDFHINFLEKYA
#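 Fluorescence read-out: pyruvate from GPT2 turnover coupled to pyruvate oxidase, HRP and Amplex Red (0.2mM ThPP, 0.2U/mL PO and HRP, 50uM Amplex final). Substrates 250uM a-KG, 2mM L-alanine; enzyme 10ng/uL; 30 min RT.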
# hNpr1 antagonist = blocks ANP-stimulated signaling of human Npr1 receptor | HEK293 hNpr1 GloSensor cGMP, ANP-stimulated luminescence | Potency, µM (titrated, usually from 46.3 µM), for the others: at the top dose activity change, negative = inhibition, hits mostly inhibitors | 76,000 tested, 1.6% active | AID 1347048; calls by dose curve; note: % is set by controls: 0 for no effect and ±100 for the full control effect; nearly all actives have a fitted effect of over 60% in size
#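 HEK293 cells stably expressing human Npr1 and cGMP GloSensor pGS-40F, loaded 2 h with 2% GloSensor reagent, given compound 30 min at room temperature. Luminescence read before and 20 min after 0.1 nM hNppA.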
# HEK293 tox = cytotoxic compounds in HEK 293 cells | HEK 293 viability, ATP luminescence (CellTiter-Glo), 48-72 h | Potency, µM (highest dose often 115 µM), for the others: at the top dose activity change, negative = cytotoxicity, most hits filed as inhibitors | 94,000 tested, 6.6% active; note: % is set by controls: 0 for no effect and ±100 for the full control effect; nearly all actives have a fitted effect of over 60% in size
#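 Cells seeded first (HEK 293, 250 cells/well), then compound added by pintool. Incubation ran 48 or 72 hr at 37 degree Celsius. CellTiter-Glo was added and luminescence imaged after 10 min at room temperature.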
# FLuc SDR -ATP = stabilizes firefly luciferase without ATP; shares compounds with FLuc inh-1; Purified FLuc-C-HiBiT, Nano-Glo HiBiT luminescence, no ATP; 1,300 tested, 7.8% active; AID 1963318; Potency, µM (doses to about 32.7 µM), for the others: at the top dose activation (signal gain), usual class: activators; note: nearly all actives have a fitted effect of over 55% in size
# FLuc SDR ATP = binders stabilizing firefly luciferase, plus ATP. shares compounds with FLuc inh-1. purified FLuc-C-HiBiT + ATP, HiBiT complementation luminescence. Potency, µM (doses to about 32.7 µM), inactives show at the highest dose activation (gain of signal), actives largely listed as activators. 1,300 tested, 8.7% active. AID 1963319;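 note: signal reports ligand binding via conformational change of the enzyme rather than luciferase catalysis; % of control where 0% means no effect; nearly all actives have a fitted effect of over 55% in size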
# FLuc inh-2 = firefly luciferase enzyme inhibition; purified FLuc-C-HiBiT enzyme, luciferin luminescence; shares compounds with FLuc inh-1; 1,300 tested, 42% active; Potency, µM (series often up to 32.7 µM), inactives show at the highest dose activity change, negative = inhibition, most hits filed as inhibitors; AID 1963320; note: % is set by controls: 0 for no effect and ±100 for the full control effect; nearly all actives have a fitted effect of over 70% in size
# An asterisk follows results filed as active; i = inactive; ? = inconclusive; nt = no result given; [ ] = another dose, or the depositor's remark. Most compounds without a hit are left out; they make up all but 10% or so of the library. Unless noted, calls come from the whole dose curve; as a rule, active = well fitted curve in the direction sought with a large enough effect; inconclusive = small, poorly fitted or top-dose-only effect, or another doubt; inactive = no such curve, though single readings can be large; an effect the other way counts as inactive or inconclusive. Potency is the fitted concentration of half-maximal effect.
SMILES,3T3 cytotox,FLuc inh-1,GPT2 inhibitor,hNpr1 antagonist,HEK293 tox,FLuc SDR -ATP,FLuc SDR ATP,FLuc inh-2
COc1ccc(-n2c(=O)c(C(=O)NCc3cccc(OC)c3)nc3cccnc32)cc1,?,nt,3%,nt,?,nt,nt,nt
CS(=O)(=O)NCCc1ccc(CC2CCN(C(=O)COc3ccc(F)cc3)CC2)cc1,?,nt,-60%,nt,?,nt,nt,nt
Cc1ccc(/C=C/c2nc3ccccc3[nH]2)cc1,nt,nt,nt,nt,nt,0.39µM*,0.56µM*,0.044µM*
FC(F)(F)c1ccc(CNc2cc(Cl)nc3ccnn23)cc1,?,i,-7%[88.5 µM],-38%[70.6 µM],?,nt,nt,nt
Cc1ccc(S(=O)(=O)N2CCC(n3cnnc3-c3ccccc3)CC2)cc1Cl,?,nt,i,nt,?,nt,nt,nt
Clc1ccc(-n2ncc3c(NC4CCCC4)ncnc32)cc1,nt,nt,nt,nt,nt,?,?,1.2µM*
Cc1nn2c(c1-c1ccccc1C(N)=O)N(C(=O)c1ccccc1)CCC2,?,i,-3%[88.5 µM],0%[70.6 µM],i,nt,nt,nt
O=C(O)[C@@H]1CN(Cc2ccccc2)C[C@@H]1C(=O)N1CCc2ccccc21,-1%,i,?,1%,i,13%,9%,1%
CCN1CCC(CCNC(=O)CCC[C@H]2NC[C@@H]3CC2CN(Cc2ccccc2)C3)CC1,i,i,i,-3%,14%,nt,nt,nt
CN(C)c1cccc(C(=O)Nc2ccc(-c3nc4ccccc4s3)cc2)c1,nt,nt,nt,nt,nt,30%,?,?
CC1(c2ccccc2)N(Cc2cccnc2)C(=O)OC12CCN(C(=O)Cc1ccc(Cl)cc1)CC2 (stereo unspecified),?,i,-3%,4%,?,nt,nt,nt
CCN1CCN(C(=O)c2ccc(-c3nnc4ccc(NC(=O)C5CCC5)cn34)cc2)CC1,-5%,?,i,3%,?,nt,nt,nt
CNC(=O)c1cccc(-c2cnc(Nc3ccccc3)c3c2CCO3)c1,35µM*,8.9µM*,5%[88.5 µM],-6%[70.6 µM],89µM*,19%[49.3 µM],13%[49.3 µM],?
O=C(c1ccc(Cl)cc1)N1CC2(CCN(CC3CCCCC3)CC2)Cc2ccccc21,?,nt,i,nt,?,nt,nt,nt
O=C1CCN(S(=O)(=O)c2ccccc2)CCCN(C(=O)CC2CCCC2)CCN1,-17%,i,3%,-1%,i,nt,nt,nt
CN(CCCNC(=O)CCC[C@H]1NC[C@@H]2C[C@H]1CN(Cc1ccccc1)C2)C1CCCCC1,2%,i,-8%,-3%,1%,nt,nt,nt
O=C(Nc1cccc(-c2nc3ccccc3s2)c1)c1cc2ccccc2oc1=O,nt,nt,nt,nt,nt,14%,10%,-9%
Cc1cccc(C(=O)N2CCC3(CC2)OCC(C(=O)N2CCCC2)N3C(=O)c2cccc(C)c2)c1 (stereo unspecified),0%,i,i,2%,-22%,nt,nt,nt
CNC(=O)N1CCCN(C)c2ccccc21,i,i,i,-1%,i,nt,nt,nt
N#Cc1ccc(CN2CCC(c3nc4ccc(F)cc4c(=O)[nH]3)CC2)cc1,-21%,nt,i,nt,-29%,nt,nt,nt
Cc1cccc(-c2nc3cc4c(cc3cc2CN2CCC[C@H]2C(N)=O)OCO4)c1,?,i,3%,4%,?,nt,nt,nt
O=C(O)c1ccc(-c2noc(-c3ccc(F)cc3)n2)cc1,nt,nt,nt,nt,nt,?,0.56µM*,0.44µM*
